Measurements reported in PubChem BioAssay (NCATS).
Records with an inconclusive call do not appear. Active and inactive are the calls of the source. Calls come from the whole dose curve; as a rule, active = well fitted cell-killing curve with a large enough effect; inconclusive = small, poorly fitted or top-dose-only effect, or effect the other way; inactive = flat fitted curve, though single readings scatter.

How the values were obtained:
Assay in all cases: Primary qHTS to identify gynecologic anti-cancer compounds using libraries of approved drugs and bioactive compounds (AID 1345084); note: nearly all actives have a fitted effect of over 55% in size
C33A = conditions: Gynecologic cancer cell panel viability, ATPlite luminescence, 48 h; series mostly up to 57.5 µM
How it was run: (§1)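 ATP-based viability (ATPlite), 1,000 cells/well, 16 h pre-incubation, 48 h compound at 37 C, 5% CO2, 15 min RT before read.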

CAOV3 = conditions: Gynecologic cancer cell panel viability, ATPlite luminescence, 48 h; series mostly up to 57.5 µM
How it was run: as §1

CASKI = conditions: Gynecologic cancer cell panel viability, ATPlite luminescence, 48 h; series mostly up to 57.5 µM
How it was run: as §1

Es-2 = conditions: Gynecologic cancer cell panel viability, ATPlite luminescence, 48 h; series mostly up to 57.5 µM
How it was run: as §1

HeLa = conditions: Gynecologic cancer cell panel viability, ATPlite luminescence, 48 h; series mostly up to 57.5 µM
How it was run: as §1

Hek293T = conditions: Gynecologic cancer cell panel viability, ATPlite luminescence, 48 h, control line for the selectivity index; series mostly up to 57.5 µM
How it was run: as §1

OV90 = conditions: Gynecologic cancer cell panel viability, ATPlite luminescence, 48 h; series mostly up to 57.5 µM
How it was run: as §1

Tov112D = conditions: Gynecologic cancer cell panel viability, ATPlite luminescence, 48 h; series mostly up to 57.5 µM
How it was run: as §1

SKOV3 = conditions: Gynecologic cancer cell panel viability, ATPlite luminescence, 48 h; series mostly up to 57.5 µM
How it was run: as §1

Tov-21-G = conditions: Gynecologic cancer cell panel viability, ATPlite luminescence, 48 h; series mostly up to 57.5 µM
How it was run: as §1

JEG-3 = conditions: Gynecologic cancer cell panel viability, ATPlite luminescence, 48 h; series mostly up to 57.5 µM
How it was run: as §1

PA-1 = conditions: Gynecologic cancer cell panel viability, ATPlite luminescence, 48 h; series mostly up to 57.5 µM
How it was run: as §1

Measured: Potency
Potency is the fitted concentration of half-maximal effect.

CN1CCN(S(=O)(=O)c2ccc(-c3cnc(N)c(C(=O)Nc4cccnc4)n3)cc2)CC1
inactive: C33A | CAOV3 | CASKI | Es-2 | HeLa | Hek293T | OV90 | Tov112D

CCN(CC)CCCCCCNc1cc(OC)cc2c(C)ccnc12
inactive: C33A | CAOV3 | CASKI | Es-2 | HeLa | Hek293T | SKOV3 | Tov-21-G

C=C1C(=O)O[C@@H]2/C=C(\C)CC/C=C(\C)CC[C@@H]12
inactive: C33A | CAOV3 | CASKI | Es-2 | HeLa | Hek293T | OV90 | SKOV3 | Tov112D

Cc1c(C2=CCN(C(=O)N(C)C(C)C)CC2)nnn1-c1cccnc1F
inactive: C33A | CAOV3 | CASKI | Es-2 | Hek293T | JEG-3 | OV90 | PA-1 | SKOV3 | Tov-21-G | Tov112D

N#Cc1ccc2ncnc(NCCc3ccccc3)c2c1
inactive: C33A | CAOV3 | CASKI | Es-2 | HeLa | JEG-3 | OV90 | PA-1 | SKOV3 | Tov-21-G | Tov112D

O=C(N[C@@H]1CCCc2c1cnn2-c1ccc(F)cc1F)c1ccccn1
inactive: C33A | CAOV3 | CASKI | Es-2 | HeLa | OV90 | PA-1 | Tov-21-G | Tov112D

Nc1nccc(-c2c(-c3ccc(F)cc3)ncn2C2CCCCC2)n1
inactive: C33A | CAOV3 | CASKI | Es-2 | HeLa | JEG-3 | SKOV3

COc1ccc(N2CCN(C(=O)c3cc4c(s3)-c3ccccc3S(=O)(=O)C4)CC2)cc1
inactive: C33A | CAOV3 | CASKI | Es-2 | HeLa | JEG-3 | OV90 | PA-1 | SKOV3 | Tov-21-G | Tov112D

CS(=O)(=O)Nc1ccc2oc3c(OC(F)F)ccc(C(=O)Nc4c(Cl)cncc4Cl)c3c2c1
inactive: C33A | CAOV3 | CASKI | Es-2 | Hek293T | JEG-3 | OV90 | PA-1 | SKOV3 | Tov-21-G | Tov112D

CCCCNc1ncc(-c2ccc(CN3CCOCC3)cn2)c(NC2CCC(O)CC2)n1 (centres undefined)
inactive: C33A | CAOV3 | CASKI | Es-2 | Hek293T | JEG-3 | OV90 | PA-1 | Tov-21-G | Tov112D

NC(=O)N1CCC(CC(=O)N2CCC(C3c4ncc(Br)cc4CCc4cc(Cl)cc(Br)c43)CC2)CC1 (centres undefined)
inactive: C33A | CAOV3 | CASKI | Es-2 | HeLa | JEG-3 | PA-1 | SKOV3 | Tov-21-G

CC(C)OC(=O)N1CCC(Oc2ncnc3c2cnn3-c2ccc(S(C)(=O)=O)cc2F)CC1
inactive: C33A | CAOV3 | CASKI | Es-2 | HeLa | JEG-3 | OV90 | PA-1 | SKOV3 | Tov-21-G | Tov112D

O=C(NCCO)c1cccc(-c2cc(Nc3ccc(OC(F)(F)F)cc3)ncn2)c1
inactive: C33A | CAOV3 | CASKI | Es-2 | HeLa | JEG-3 | OV90 | PA-1 | SKOV3 | Tov-21-G | Tov112D

CC(C)C[C@@H]1NC(=O)[C@@H](Cc2ccccc2)NC(=O)C(CCCCCC(=O)C2CO2)NC(=O)[C@@H]2CCCCN2C1=O (some centres undefined)
active: CASKI 0.708 µM | Es-2 2.24 µM
inactive: C33A | CAOV3 | HeLa | Hek293T | Tov112D

COc1nc2ccc(Br)cc2cc1[C@@H](c1ccccc1)[C@@](O)(CCN(C)C)c1cccc2ccccc12
inactive: C33A | CAOV3 | CASKI | Es-2 | HeLa | JEG-3 | OV90 | PA-1 | SKOV3 | Tov-21-G | Tov112D

CCCc1ccc(OCC(=O)N(Cc2nc(-c3cccnc3)no2)C(C)C)cc1
inactive: C33A | CAOV3 | CASKI | Es-2 | HeLa | JEG-3 | OV90 | PA-1 | SKOV3 | Tov-21-G | Tov112D

C=C1/C(=C/C=C2\CCC[C@]3(C)[C@@H]([C@@H](C)OCCC(O)(CC)CC)CC[C@@H]23)C[C@@H](O)C[C@@H]1O
inactive: C33A | CAOV3 | CASKI | Es-2 | HeLa | OV90 | PA-1 | SKOV3 | Tov-21-G | Tov112D

C[C@@H]1CCCN1CCc1cc2cc(-c3ccc(C#N)cc3)ccc2o1
inactive: C33A | CAOV3 | CASKI | Es-2 | HeLa | JEG-3 | SKOV3 | Tov-21-G | Tov112D
